The values below come from PubChem BioAssay (NCI).

Compounds without any hit were thinned out: in the full panel of roughly 83,000, 20% have a hit.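 The test compound was applied at a single concentration to cells in 96-well plates for 48 hours, and percent growth was recorded.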 Unmarked numbers belong to inactive results. The source made the active and inactive calls. How the source made its calls: active means growth percent below 10; inactive means the rest.

The assay concerns NCI-H460 lung. Kind of assay: NCI-60 one-dose screen, 48 h (100 = growth as untreated, 0 = no growth, -100 = all killed). Particulars: 10 µM unless noted.
For the molecule `COc1ccc(OC)c(/C=N/Nc2ncnc3c2c(C)nn3C)c1`, the growth was 106%.
Turning to `Cc1c[n+](Cc2ccc3ccccc3c2)cn1Cc1ccc2ccccc2c1`, the growth was 21.9%.
The figure for `COc1cc(OC)c(/C=C/C(=O)c2c(OC)cccc2OC)c(OC)c1` is 9.67% (active); for `COC(=O)c1c(C)nc(C)c2c1C(=O)C(Br)=C(NCc1ccccc1)C2=O` it is 11.7%.
Then `CCNCCNc1cc(-c2ccc(C(F)(F)F)cc2)c(C#N)c2nc3ccccc3n12`, with -81.4% (active).
Turning to `CSc1nc2ccccc2cc1/C=[N+](\[O-])c1ccccc1`, the growth was 92.1%.
`CC(=O)Oc1ccc(N2C(=O)C(Cl)=C(Nc3cccc(C(F)(F)F)c3)C2=O)cc1`: the growth was 102%.
Then `CC(=O)Oc1ccc(C)cc1C`, with 115%; and `O=C(Nc1ccc(Oc2cccc(Cl)c2)c(Cl)c1)c1cnccn1`, with 15.7%; and `CCC(=O)Oc1ccc(-c2ccccc2)cc1Br`, with 98.8%.
The figure for `CCN(CC)CC(O)COc1c(Br)c(Br)c(Br)c2c1OC(C)(C)C2` (stereo not given) is 27.7%; for `Fc1cc2c(cc1Cl)N(c1ncnc3ccc(-c4ccc5n[nH]nc5c4)cc13)CC2` it is 97.1%; for `Nc1c(C(=O)Nc2ccncc2)sc2nc3c(cc12)C(O)CCC3` (stereo not given) it is 102%.
The figure for `CCOC(=O)c1cc2c(n1Cc1cc(OC)c(OC)c(OC)c1)-c1nc(N)sc1CCC2` is 31.9%; for `Cc1ccc(Nn2c(SCC(=O)Nc3nc(-c4ccccc4)cs3)nc(C)c2C)cc1` it is 78.1%; for `O=C(NCc1ccc(Cl)cc1Cl)C1CCC(=O)N1c1cccs1` (stereo not given) it is 104%.
In the case of `COc1cc(C2c3cc(OC(C)=O)c(OC)cc3CC3C(=O)OCC32)ccc1OC(C)=O` (stereo not given), the growth was 109%.
On to `CCOC(=O)c1ccc(NC(=O)c2nc(-c3cc(OC)c(OC)c(OC)c3)n(-c3ccc(Cl)cc3)n2)cc1`, for which the growth is 97.1%.
The figure for `Cc1nc2sc(C(=O)Nc3cccc(Br)c3)c(N)c2cc1C(O)c1ccccc1` (stereo not given) is 4.9% (active).
The figure for `OB1OCc2cc(/C=C/c3cccc(C(F)(F)F)c3)ccc21` is -10.1% (active); for `COC(=O)[C@@H](CCCCNC(=O)[C@]12CCC(C)(C)C[C@@H]1C1=CC[C@@H]3[C@@]4(C)C/C(=C/c5ccco5)C(=O)C(C)(C)[C@@H]4CC[C@@]3(C)[C@]1(C)CC2)NC(=O)[C@]12CCC(C)(C)C[C@@H]1C1=CC[C@@H]3[C@@]4(C)C/C(=C/c5ccco5)C(=O)C(C)(C)[C@@H]4CC[C@@]3(C)[C@]1(C)CC2` it is 107%; for `COc1c(C(=O)Nc2ccc(C)c(Br)c2)ccc2ccccc12` it is 102%.
The figure for `COC(=O)CC[C@@H]1O[C@@H](c2cccc(C(F)(F)F)c2)[C@@H](O)[C@H]1O` is 102%; for `COc1ccc(/C=C(\C#N)n2nnc3cc(F)c(F)cc32)cc1` it is 87.8%.
As to `CCCC/C(CC)=N\NS(=O)(=O)c1ccc([N+](=O)[O-])cc1`, the growth is 105%.
The figure for `CCC(C(=O)[C@@H](C)[C@@H](O)[C@H](C)[C@@H]1O[C@@H]([C@@H](CC)C(=O)ONC(=O)c2ccccc2)CC[C@@H]1C)[C@H]1O[C@]2(C=CC(=O)[C@]3(CC[C@@](C)([C@H]4CC[C@](O)(CC)[C@H](C)O4)O3)O2)[C@H](C)C[C@@H]1C` (stereo not given in full) is -57.8% (active).
The figure for `COC(=O)[C@]12CCC(C)(C)C[C@H]1[C@H]1/C(=N/OCCc3nn[nH]n3)C[C@@H]3[C@@]4(C)CC[C@H](OC(C)=O)C(C)(C)[C@@H]4CC[C@@]3(C)[C@]1(C)CC2` is 9.64% (active); for `N#CC(C#N)N=Nc1ccc(Br)cc1` it is 95.8%; for `CCOC(=O)NC(C)C` it is 115%.
Then `CCCNC(=O)Nc1ccc2cc3ccc(NC(=O)NCCC)cc3nc2c1`, with 104%.
`C=CCN=c1sc2c(n1NC(=O)c1cc3ccc1CCc1ccc(cc1)CC3)C(=O)c1ccccc1C2=O`: the growth is 12.7%.
In the case of `Cc1ccc2c(n1)C(=O)C(Br)=C(CC(C)C)C2=O`, the growth is 105%.
Then `CC(C)COc1nc2c(c(=O)n(C)c(=O)n2C)n1C`, with 105%; and `Cc1ccccc1/C=C/C(=O)c1cccc(OCCCCOc2cccc(C(=O)/C=C/c3ccccc3C)c2)c1`, with 98.1%.
Then `COc1ccc2cc1Oc1ccc(cc1)C[C@H]1c3c(cc4c(c3Oc3cc5c(cc3OC)CCN(C)[C@@H]5C2)OCO4)CCN1C`, with 59.4%.
